Assay results published in PubChem BioAssay (NCATS).
Records with an inconclusive call do not appear. Active and inactive are the calls of the source. Unless noted, calls come from the whole dose curve; as a rule, active = well fitted inhibition curve with a large enough effect; inconclusive = small, poorly fitted or top-dose-only effect; inactive = flat fitted curve, though single readings scatter.

Columns and labels:
[1] = AP1 Signaling Pathway (AID 357; active = well fitted curve in either direction with a large enough effect, not every such curve was filed as active; note: % is set by controls: 0 for no effect and ±100 for the full control effect)
How it was run: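 ME-180 cells with beta-lactamase reporter under AP-1 response element, stimulated with EC50 EGF; compounds tested in titration series, 5 h at 37 °C. CCF4 substrate added 2.5 h at room temperature; 460/530 nm emission ratio gave %activity and AC50.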

[2] = biological target: Cytochrome P450 1A2 (Homo sapiens) (UniProt P05177); assay: p450-cyp1a2 (AID 410; calls by dose curve; note: potency is the fitted concentration of half-maximal effect;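 for activity change, negative = inhibition: -100% = full effect of reference inhibitor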)
How it was run: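 O-Demethylation of luciferin 6' methyl ether by human CYP1A2 is monitored as luciferase luminescence. Substrate sits at Km (100uM); enzyme is 20nM. Values are scaled to 57 uM furafylline as maximal inhibition.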

[3] = NFAT Signaling Pathway (AID 444; active = well fitted curve in either direction with a large enough effect, not every such curve was filed as active;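 note: carbachol stimulus at about its EC50 of 1 µM final; % is set by controls: 0 for no effect and ±100 for the full control effect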); conditions: Jurkat NFAT-bla M1, carbachol, beta-lactamase ratio, 5 h; at 17.2 µM (top of the series) unless noted
How it was run: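 Read-out: CCF4 FRET ratio (460 nm/530 nm) after 1 h RT dye loading, used for %activity and AC50 from titration series. Cells: Jurkat NFAT-β-lactamase/M1 line, treated with compound plus 1 uM carbachol for 5 h, 37 °C.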

[4] = Stat Signaling Pathway (AID 446; active = well fitted curve in either direction with a large enough effect, not every such curve was filed as active;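 note: ME-180 cervical cancer cells given 40 pM IL-6 alongside compound; SIE-controlled beta-lactamase reporter measured as 460/530 nm FRET emission ratio; % is set by controls: 0 for no effect and ±100 for the full control effect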)
How it was run: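 Emission at 460 and 530 nm (excitation 405 nm) reports SIE-controlled beta-lactamase in ME-180 cells. Cells received compound with 40 pM IL-6 for 5 hrs at 37 C; data scaled between 300 pM IL-6 and 125 nM JAK-inhibitor controls.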

[5] = biological target: Glucocorticoid receptor (Homo sapiens) (UniProt P04150); assay: GR-GFP Redistribution (AID 450;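 active = compounds whose dose series gives a full or clear partial fitted curve of increased nuclear translocation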; note: potency is the fitted concentration of half-maximal effect); conditions: U2OS GR-GFP nuclear translocation, laser cytometry, 2 h
[6] = biological target: Glucocorticoid receptor (Homo sapiens) (UniProt P04150); assay: GR-EFC Redistribution (AID 451; calls by dose curve; note: potency is the fitted concentration of half-maximal effect); conditions: CHO-K1 GR-EFC translocation, beta-gal luminescence, 2 h
How it was run: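 Translocation of GR-ED fusion to nuclear EA restores b-gal, read by luminescence after 1 h room-temperature detection. Engineered CHO-K1 biosensor cells, 1,000/well, exposed 2 h at 37 C to titrations up to 46 uM final.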

[7] = biological target: 3',5'-cyclic-AMP phosphodiesterase 4B (Homo sapiens) (UniProt Q07343); assay: qHTS Assay for Inhibitors of PDE-IV (AID 607; active = well fitted activation curve with a large enough effect in the main read-out, with a control signal flat, not every such curve was filed as active; note: % of control where 0% means no effect)
How it was run: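 The readout is membrane depolarisation from a cAMP-sensing CNG channel, detected with a potential dye at ex 535/em 590. Cells were HEK293-derived (endogenous PDE-IV) at 1000 cells/well, titrated up to 22.9 uM final.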

[8] = qHTS Assay for Lipid Storage Modulators (AID 1519; calls by dose curve); conditions: Drosophila S3 cells, BODIPY lipid droplet/cell ratio, laser cytometry, cells loaded with oleic acid; for activity change, negative = inhibition: at 25.7 µM (top of the series)
How it was run: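 Cells seeded at 5,000 per well were treated with compounds over a concentration series and loaded with oleic acid (400 uM, as added). Lipid droplet fluorescence (488 nm excitation, 500-530 nm channel) was read by laser-scanning cytometry and normalized to 20 uM Triacsin C.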

[9] = biological target: Luciferin 4-monooxygenase (Photinus pyralis) (UniProt P08659); assay: Biochemical firefly luciferase enzyme assay for NPC (AID 624030);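 note: purified P. pyralis luciferase at 10 nM with luciferin and ATP substrate; 0% = DMSO and -100% = full luciferase inhibition by PTC124 control; nearly all actives have a fitted effect of over 70% in size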
How it was run: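 Direct inhibition of firefly luciferase enzyme (10 nM final, 50 mM Tris Acetate) assessed by luminescence within 5 minutes. Percent activity scaled between DMSO and PTC124 positive control, with concentration-effect curves classified by fit quality and response.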

[10] = qHTS profiling for inhibitors of Plasmodium falciparum proliferation (AID 504749); note: potency is the fitted concentration of half-maximal effect;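 for activity, negative = inhibition: 0% = DMSO vehicle and full inhibition = artemisinin control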; for all read-outs here: nearly all actives have a fitted effect of over 60% in size; conditions: P. falciparum in erythrocytes, SYBR Green DNA, 72 h; for activity, negative = inhibition: at 12.8 µM (top of the series)
How it was run: (§1)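 SYBR Green fluorescence of parasite DNA, read after lysis and overnight dark incubation, measured growth over 72 h in erythrocyte culture at 0.3% parasitemia and 2.5% hematocrit. Data normalised to DMSO and 0.29 uM artemisinin, with plate-drift correction.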

C2A = assay: as above; conditions: P. falciparum in erythrocytes, SYBR Green DNA, 72 h; series mostly up to 12.8 µM
How it was run: as §1

CP217 = assay: as above; conditions: P. falciparum in erythrocytes, SYBR Green DNA, 72 h; series mostly up to 12.8 µM
How it was run: as §1

CP238 = assay: as above; conditions: P. falciparum in erythrocytes, SYBR Green DNA, 72 h; series mostly up to 12.8 µM
How it was run: as §1

CP250 = assay: as above; conditions: P. falciparum in erythrocytes, SYBR Green DNA, 72 h; series mostly up to 12.8 µM
How it was run: as §1

CP256 = assay: as above; conditions: P. falciparum in erythrocytes, SYBR Green DNA, 72 h; series mostly up to 12.8 µM
How it was run: as §1

FAB9 = assay: as above; conditions: P. falciparum in erythrocytes, SYBR Green DNA, 72 h; series mostly up to 12.8 µM
How it was run: as §1

JCK = assay: as above; conditions: P. falciparum in erythrocytes, SYBR Green DNA, 72 h; series mostly up to 12.8 µM
How it was run: as §1

SC27B = assay: as above; conditions: P. falciparum in erythrocytes, SYBR Green DNA, 72 h; series mostly up to 12.8 µM
How it was run: as §1

[11] = biological target: Mitogen-activated protein kinase 10 (Mus musculus) (UniProt Q61831); assay: JNK3 AlphaScreen Assay (AID 530; active = well fitted curve in either direction with a large enough effect, not every such curve was filed as active;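 note: kinase came from lysate of stimulated human HepG2 cells; signal reports phosphorylation of biotinylated GST-cJun 1-79 at Ser73 with 10 µM ATP; % is set by controls: 0 for no effect and ±100 for the full control effect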)
How it was run: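 qHTS titrations with 15 min compound pre-incubation before adding ATP (10 uM final). Read-out: AlphaScreen of Ser73-phosphorylated biotin-GST-cJun using HepG2 lysate JNK3 activated by IL-1β and TNFα.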

[12] = biological target: Ubiquitin carboxyl-terminal hydrolase 1 (Homo sapiens) (UniProt O94782); assay: Inhibitors of USP1/UAF1: Pilot qHTS (AID 504865);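 note: rhodamine fluorescence freed from ubiquitin-rhodamine substrate followed over time; top concentration of the series differs between compounds; % is set by controls: 0 for no effect and ±100 for the full control effect; nearly all actives have a fitted effect of over 35% in size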
How it was run: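 1nM USP1/UAF1 + cpd, 15 min RT; start w/ Ub-Rho 150nM final; kinetic FL 480/540 nm, 6 reads q60 s. Buffer 50mM HEPES pH 7.8, 0.5mM EDTA, 1mM TCEP, 0.01% Tween-20, 0.1 mg/ml BSA.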

[13] = measured here: cell count channel max response
[14] = measured here: lipid channel max response

Chain of Cytochrome P450 1A2 (Homo sapiens) (P05177 whole entry, looked up): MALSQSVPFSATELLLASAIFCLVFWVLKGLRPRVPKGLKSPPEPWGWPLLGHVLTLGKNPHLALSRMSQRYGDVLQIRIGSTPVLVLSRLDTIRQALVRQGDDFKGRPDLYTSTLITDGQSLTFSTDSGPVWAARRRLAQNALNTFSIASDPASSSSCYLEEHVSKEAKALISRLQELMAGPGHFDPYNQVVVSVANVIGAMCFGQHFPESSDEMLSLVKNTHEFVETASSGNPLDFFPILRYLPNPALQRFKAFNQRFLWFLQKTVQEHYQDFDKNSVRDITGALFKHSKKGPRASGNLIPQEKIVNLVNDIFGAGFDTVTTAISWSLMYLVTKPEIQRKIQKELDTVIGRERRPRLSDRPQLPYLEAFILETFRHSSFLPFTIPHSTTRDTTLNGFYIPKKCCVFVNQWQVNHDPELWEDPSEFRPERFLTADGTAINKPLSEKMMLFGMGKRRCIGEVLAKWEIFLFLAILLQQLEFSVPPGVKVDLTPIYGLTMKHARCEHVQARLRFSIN
Chain of 3',5'-cyclic-AMP phosphodiesterase 4B (Homo sapiens) (Q07343 whole entry, looked up): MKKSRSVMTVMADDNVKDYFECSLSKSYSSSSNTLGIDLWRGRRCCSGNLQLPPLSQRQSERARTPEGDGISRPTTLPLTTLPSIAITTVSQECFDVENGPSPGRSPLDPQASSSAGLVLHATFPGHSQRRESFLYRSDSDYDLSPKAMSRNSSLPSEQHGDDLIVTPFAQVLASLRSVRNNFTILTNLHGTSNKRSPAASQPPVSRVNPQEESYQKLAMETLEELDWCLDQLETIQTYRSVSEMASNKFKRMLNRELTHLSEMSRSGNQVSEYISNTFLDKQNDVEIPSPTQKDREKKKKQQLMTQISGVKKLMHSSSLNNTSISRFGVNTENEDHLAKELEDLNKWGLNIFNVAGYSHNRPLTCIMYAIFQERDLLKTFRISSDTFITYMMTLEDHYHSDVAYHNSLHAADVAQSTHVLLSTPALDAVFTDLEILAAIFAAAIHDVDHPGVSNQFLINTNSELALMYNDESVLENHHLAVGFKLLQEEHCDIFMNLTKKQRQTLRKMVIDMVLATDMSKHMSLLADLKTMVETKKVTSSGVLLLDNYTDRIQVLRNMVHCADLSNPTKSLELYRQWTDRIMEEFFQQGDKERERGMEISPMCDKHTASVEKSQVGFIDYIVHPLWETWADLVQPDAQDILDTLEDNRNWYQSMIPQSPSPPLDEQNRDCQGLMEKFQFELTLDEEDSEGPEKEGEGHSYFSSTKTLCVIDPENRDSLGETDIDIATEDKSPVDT
Chain of Luciferin 4-monooxygenase (Photinus pyralis) (P08659 whole entry, looked up): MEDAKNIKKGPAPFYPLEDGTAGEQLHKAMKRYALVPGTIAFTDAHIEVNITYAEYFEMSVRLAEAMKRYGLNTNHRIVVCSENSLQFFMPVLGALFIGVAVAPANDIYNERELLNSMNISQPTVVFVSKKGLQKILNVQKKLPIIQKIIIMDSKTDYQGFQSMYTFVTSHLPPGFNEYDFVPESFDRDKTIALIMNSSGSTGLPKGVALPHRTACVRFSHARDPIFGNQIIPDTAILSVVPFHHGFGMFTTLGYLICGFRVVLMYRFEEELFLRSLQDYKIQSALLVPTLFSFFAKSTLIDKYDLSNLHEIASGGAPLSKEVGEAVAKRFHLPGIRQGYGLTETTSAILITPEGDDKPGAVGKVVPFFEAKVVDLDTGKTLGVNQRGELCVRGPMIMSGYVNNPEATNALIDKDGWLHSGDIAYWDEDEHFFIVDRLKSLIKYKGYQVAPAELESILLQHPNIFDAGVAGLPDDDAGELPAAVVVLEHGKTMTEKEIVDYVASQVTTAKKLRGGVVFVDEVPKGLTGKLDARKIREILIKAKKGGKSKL
Chain of Ubiquitin carboxyl-terminal hydrolase 1 (Homo sapiens) (O94782 whole entry, looked up): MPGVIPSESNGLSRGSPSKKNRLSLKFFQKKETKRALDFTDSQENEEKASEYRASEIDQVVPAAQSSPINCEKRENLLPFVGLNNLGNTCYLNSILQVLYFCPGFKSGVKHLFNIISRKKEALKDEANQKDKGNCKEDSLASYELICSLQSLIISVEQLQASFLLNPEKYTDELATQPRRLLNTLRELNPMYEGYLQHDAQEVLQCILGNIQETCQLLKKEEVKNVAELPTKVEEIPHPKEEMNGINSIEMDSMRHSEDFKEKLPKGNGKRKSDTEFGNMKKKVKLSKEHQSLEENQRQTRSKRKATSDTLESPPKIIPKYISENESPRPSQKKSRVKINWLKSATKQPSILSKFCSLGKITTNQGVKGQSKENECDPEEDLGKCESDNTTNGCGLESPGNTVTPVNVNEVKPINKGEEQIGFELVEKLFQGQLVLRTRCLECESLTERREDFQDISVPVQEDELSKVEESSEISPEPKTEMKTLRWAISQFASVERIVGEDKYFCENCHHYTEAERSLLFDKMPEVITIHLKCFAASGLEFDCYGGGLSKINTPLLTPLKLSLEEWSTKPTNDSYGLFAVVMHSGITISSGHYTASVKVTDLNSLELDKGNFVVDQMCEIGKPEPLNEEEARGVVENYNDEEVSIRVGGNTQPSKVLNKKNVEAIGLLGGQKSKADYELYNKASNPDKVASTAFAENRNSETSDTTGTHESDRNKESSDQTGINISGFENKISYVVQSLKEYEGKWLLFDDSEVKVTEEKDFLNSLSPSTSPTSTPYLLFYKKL
Chain of Glucocorticoid receptor (Homo sapiens) (P04150 whole entry, looked up, the tested form may be a part): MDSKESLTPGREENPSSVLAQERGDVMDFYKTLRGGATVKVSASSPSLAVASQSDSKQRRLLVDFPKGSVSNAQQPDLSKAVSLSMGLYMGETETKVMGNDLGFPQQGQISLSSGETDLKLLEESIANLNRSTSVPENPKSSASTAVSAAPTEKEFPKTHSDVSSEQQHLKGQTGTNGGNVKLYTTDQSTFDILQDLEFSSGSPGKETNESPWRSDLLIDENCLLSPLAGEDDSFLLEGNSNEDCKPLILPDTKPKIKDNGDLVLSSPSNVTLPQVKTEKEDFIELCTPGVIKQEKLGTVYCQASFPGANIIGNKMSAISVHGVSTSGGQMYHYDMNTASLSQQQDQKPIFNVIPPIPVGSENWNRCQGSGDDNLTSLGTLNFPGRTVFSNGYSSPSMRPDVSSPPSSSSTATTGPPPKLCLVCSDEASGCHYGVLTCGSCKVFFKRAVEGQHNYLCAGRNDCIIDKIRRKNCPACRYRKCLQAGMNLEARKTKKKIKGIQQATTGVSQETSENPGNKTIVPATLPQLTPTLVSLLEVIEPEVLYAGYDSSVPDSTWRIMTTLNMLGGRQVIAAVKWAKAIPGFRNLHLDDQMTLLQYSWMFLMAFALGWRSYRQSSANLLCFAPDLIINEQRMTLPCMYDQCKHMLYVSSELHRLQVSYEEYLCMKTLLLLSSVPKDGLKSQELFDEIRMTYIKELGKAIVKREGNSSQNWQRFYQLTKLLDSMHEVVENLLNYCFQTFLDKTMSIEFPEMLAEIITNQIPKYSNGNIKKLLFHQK

NC(=O)N[C@H]1NC(=O)NC1=O
17.1%: max response [8, 14]
21.8%: max response [8, 13]
inactive: outcome [1] | Potency [2] | activity change, negative = inhibition [3] -6.77% | outcome [4] | Potency [5] > 20.6 µM | Potency [6] > 20.6 µM | outcome [7] | activity change, negative = inhibition [8] -0.627% | Potency [9] | activity, negative = inhibition ([10]; parasite line A) 2.27% | activity, negative = inhibition ([10]; parasite line B) 16.7% | Potency (C2A) | Potency (CP217) | Potency (CP238) | Potency (CP250) | Potency (CP256) | Potency (FAB9) | Potency (JCK) | Potency (SC27B)

C[C@@]12CC3CC(N)(C1)C[C@@](C)(C3)C2
-3.78%: max response [8, 14]
-3.32%: max response [8, 13]
inactive: outcome [1] | Potency [2] | activity change, negative = inhibition [3] -7.73% | outcome [4] | Potency [5] > 20.6 µM | Potency [6] > 20.6 µM | Potency [11] | outcome [7] | activity change, negative = inhibition [8] -4.9% | Potency [12]

C=C1CC[C@H](O)C/C1=C/C=C1\CCC[C@]2(C)[C@H]1CC[C@H]2[C@@H](C)/C=C\[C@@H](C)C(C)C
-2.71%: max response [8, 14]
-2.49%: max response [8, 13]
inactive: outcome [1] | Potency [2] | activity change, negative = inhibition [3] 1.42% | outcome [4] | Potency [5] > 20.6 µM | Potency [6] > 20.6 µM | Potency [11] | outcome [7] | activity change, negative = inhibition [8] 0.549% | Potency [12]

CC(C)(C)NC[C@H](O)COc1cccc2c1CCC(=O)N2
active: Potency (JCK) 8.91 µM
-2.13%: max response [8, 13]
-1.05%: max response [8, 14]
inactive: outcome [1] | Potency [2] | activity change, negative = inhibition [3] -6.75% | outcome [4] | Potency [5] > 20.6 µM | Potency [6] > 20.6 µM | Potency [11] | outcome [7] | activity change, negative = inhibition [8] -0.554% | Potency [12] | Potency [9] | activity, negative = inhibition ([10]; parasite line A) 7.75% | activity, negative = inhibition ([10]; parasite line B) -1.3% | Potency (C2A) | Potency (CP217) | Potency (CP238) | Potency (CP250) | Potency (CP256) | Potency (FAB9) | Potency (SC27B)

C[N+]1(C)C[C@@H](O)C[C@@H]1C(=O)[O-]
-3.42%: max response [8, 14]
inactive: outcome [1] | Potency [2] | activity change, negative = inhibition [3] -11.1% | outcome [4] | Potency [5] > 20.6 µM | Potency [6] > 20.6 µM | Potency [11] | outcome [7] | activity change, negative = inhibition [8] -1.53% | Potency [12]
-1.48%: max response [8, 13]

C[C@@]12CC[C@H]3[C@@H](CCC4=CC(=O)CC[C@]43C)[C@H]1CC[C@H]2C(=O)CO
inactive: outcome [1] | Potency [2] | activity change, negative = inhibition [3] -6.24% | outcome [4] | Potency [6] > 20.6 µM | Potency [11] | outcome [7] | activity change, negative = inhibition [8] -5.79% | Potency [9] | activity, negative = inhibition ([10]; parasite line B) 3.27% | Potency (C2A) | Potency (CP217) | Potency (CP238) | Potency (CP250) | Potency (CP256) | Potency (FAB9) | Potency (JCK) | Potency (SC27B)
-3.01%: max response [8, 13]
active: Potency [5] 0.0622 µM | Potency ([10]; parasite line A) 4.47 µM
-9.53%: max response [8, 14]

CC(=O)c1cc2ccccc2oc1=O
-14%: max response [8, 13]
-18.4%: max response [8, 14]
inactive: outcome [1] | activity change, negative = inhibition [3] -3.16% | outcome [4] | Potency [5] > 20.6 µM | Potency [6] > 20.6 µM | Potency [11] | outcome [7] | activity change, negative = inhibition [8] -3.99% | Potency [12]
active: Potency [2] 0.2 µM

CN=C(NC#N)NCCSC[C@H]1N=CN=C1C
-1.32%: max response [8, 14]
inactive: outcome [1] | Potency [2] | activity change, negative = inhibition [3] -3.43% | outcome [4] | Potency [11] | outcome [7] | activity change, negative = inhibition [8] -0.0882% | Potency [12]
-1.59%: max response [8, 13]

C[C@@H]1Cc2ccccc2N1NC(=O)c1ccc(Cl)c(S(N)=O)c1 (stereo partly drawn)
inactive: outcome [1] | Potency [2] | activity change, negative = inhibition [3] 6.1% | outcome [4] | Potency [11] | outcome [7] | activity change, negative = inhibition [8] -0.666% | Potency [12] | activity, negative = inhibition ([10]; parasite line A) 15.9% | activity, negative = inhibition ([10]; parasite line B) 17.7% | Potency (C2A) | Potency (CP217) | Potency (CP238) | Potency (CP250) | Potency (CP256) | Potency (FAB9) | Potency (JCK) | Potency (SC27B)
7.13%: max response [8, 14]
8.03%: max response [8, 13]

CC[C@@H]1OC(=O)[C@H](C)[C@H](O[C@@H]2C[C@](C)(OC)[C@H](O)[C@H](C)O2)[C@H](C)[C@H](O[C@@H]2O[C@@H](C)C[C@@H](N(C)C)[C@@H]2O)[C@](C)(O)C[C@H](C)[C@@H]2N[C@H](COCCOC)O[C@H]([C@@H]2C)[C@]1(C)O
inactive: outcome [1] | Potency [2] | activity change, negative = inhibition [3] -16.7% | outcome [4] | Potency [11] | outcome [7] | activity change, negative = inhibition [8] -3.92% | Potency [12]
-9.89%: max response [8, 14]
-8.33%: max response [8, 13]

Cc1onc(-c2c(Cl)cccc2Cl)c1C(=O)N[C@H]1C(=O)N2[C@H]1SC(C)(C)[C@H]2C(=O)O
inactive: outcome [1] | Potency [2] | activity change, negative = inhibition [3] -5.49% | outcome [4] | Potency [5] > 20.6 µM | Potency [6] > 20.6 µM | Potency [11] | outcome [7] | activity change, negative = inhibition [8] -2.5% | Potency [12]
-4.28%: max response [8, 14]
-2.7%: max response [8, 13]

NC[C@@H]1O[C@H](O[C@@H]2[C@H](O[C@@H]3O[C@H](CO)[C@@H](COC[C@H]4O[C@@H](CN)[C@@H](O)[C@@H](O)[C@@H]4N)[C@@H]3O)[C@@H](O)[C@@H](N)C[C@H]2N)[C@@H](N)[C@H](O)[C@@H]1O
inactive: outcome [1] | Potency [2] | activity change, negative = inhibition [3] -1.32% | outcome [4] | Potency [5] > 20.6 µM | Potency [6] > 20.6 µM | Potency [11] | outcome [7] | activity change, negative = inhibition [8] -1.17% | Potency [12]
2.23%: max response [8, 14]
1.11%: max response [8, 13]

CC(=O)CC(=O)[C@@]1(O)CC[C@@H]2[C@@H]3C=C(C)C4=CC(=O)CC[C@@H]4[C@H]3CC[C@]21C
-21%: max response [8, 14]
-16.2%: max response [8, 13]
inactive: outcome [1] | Potency [2] | activity change, negative = inhibition [3] -13.4% | outcome [4] | Potency [6] > 20.6 µM | Potency [11] | outcome [7] | activity change, negative = inhibition [8] -4.61%
